Reference: publication PMC7862700, “An all-to-all approach to the identification of sequence-specific readers for epigenetic DNA modifications on cytosine”

Tests used:
Assay in all cases: DAPPL (digital affinity profiling via proximity ligation, sequencing); 10 mM Tris-HCl pH 7.5, 50 mM NaCl, 1 mM DTT, 4% glycerol, room temperature, 30 min; GST-TFs on glutathione beads, 16-mer random dsDNA library, 0.1% formaldehyde crosslink after washing; high values mean tight binding
FEV = molecular target: T1, FEV (Homo sapiens, UniProt Q99581 1-238); details: protein: recombinant; tags: N-terminal GST; dsDNA, one strand shown
T1 sequence: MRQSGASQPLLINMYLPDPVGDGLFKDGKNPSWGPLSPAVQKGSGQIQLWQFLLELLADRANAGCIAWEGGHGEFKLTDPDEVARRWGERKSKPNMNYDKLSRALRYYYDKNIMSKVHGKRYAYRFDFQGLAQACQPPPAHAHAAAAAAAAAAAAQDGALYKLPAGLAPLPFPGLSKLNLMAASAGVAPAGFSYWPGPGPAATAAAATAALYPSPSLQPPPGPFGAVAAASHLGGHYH
In short: (§1)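 In yeast, human transcription factors were expressed with a GST fusion, then pulled down on glutathione beads and given DNA barcodes. Pooled with a tag-only sample, they were exposed to 200 nmole of a 16-mer random double-stranded DNA library (Tris/NaCl/DTT/glycerol buffer, room temperature, 30 min), washed, crosslinked with 0.1% formaldehyde, proximity-ligated using BsaI/T4 ligase for 1 h at 37 °C, PCR-amplified and read on an Illumina NextSeq500. Each hexamer's frequency of reads for a factor, divided by the matching frequency for the tag-only sample, gives the binding signal.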

ETV5 = ETV5 (Homo sapiens, UniProt P41161 1-510); details: protein: recombinant; tags: N-terminal GST; dsDNA, one strand shown
Chain of ETV5 (P41161 whole entry): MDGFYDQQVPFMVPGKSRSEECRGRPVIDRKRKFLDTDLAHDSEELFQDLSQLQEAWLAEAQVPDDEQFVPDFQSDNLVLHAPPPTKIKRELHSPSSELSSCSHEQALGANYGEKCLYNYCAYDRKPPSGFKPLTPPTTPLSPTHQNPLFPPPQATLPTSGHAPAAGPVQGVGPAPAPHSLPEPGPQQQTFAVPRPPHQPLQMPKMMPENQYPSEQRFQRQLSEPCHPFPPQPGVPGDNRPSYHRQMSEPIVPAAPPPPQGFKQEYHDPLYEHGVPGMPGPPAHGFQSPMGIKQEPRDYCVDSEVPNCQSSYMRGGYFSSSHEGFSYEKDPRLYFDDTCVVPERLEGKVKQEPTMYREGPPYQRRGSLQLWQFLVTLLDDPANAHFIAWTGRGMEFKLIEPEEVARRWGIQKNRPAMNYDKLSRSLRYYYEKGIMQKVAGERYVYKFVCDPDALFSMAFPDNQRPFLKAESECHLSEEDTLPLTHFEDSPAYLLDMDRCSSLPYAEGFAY
In short: as §1

HSF1 = HSF1 (Homo sapiens, UniProt Q00613 1-529); details: protein: recombinant; tags: N-terminal GST; chain copies: 3; dsDNA, one strand shown
Chain of HSF1 (Q00613 whole entry): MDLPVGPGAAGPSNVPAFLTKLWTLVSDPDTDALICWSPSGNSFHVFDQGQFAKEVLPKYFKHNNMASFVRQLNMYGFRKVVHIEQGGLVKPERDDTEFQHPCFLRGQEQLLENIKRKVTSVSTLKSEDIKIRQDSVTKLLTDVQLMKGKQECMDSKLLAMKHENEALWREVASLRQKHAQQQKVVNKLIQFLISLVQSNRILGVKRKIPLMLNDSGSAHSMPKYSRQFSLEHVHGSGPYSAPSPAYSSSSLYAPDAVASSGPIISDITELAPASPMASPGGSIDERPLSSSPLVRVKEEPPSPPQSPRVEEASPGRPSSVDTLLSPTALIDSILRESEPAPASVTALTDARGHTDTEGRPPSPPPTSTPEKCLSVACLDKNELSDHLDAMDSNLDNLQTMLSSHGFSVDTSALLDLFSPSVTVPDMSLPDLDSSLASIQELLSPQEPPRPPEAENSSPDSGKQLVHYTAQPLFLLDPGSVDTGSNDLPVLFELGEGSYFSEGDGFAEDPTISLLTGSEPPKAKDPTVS
In short: as §1

SPIC = molecular target: T2, SPIC (Homo sapiens, UniProt Q8N5J4 1-248); details: protein: recombinant; tags: N-terminal GST; dsDNA, one strand shown
T2 sequence: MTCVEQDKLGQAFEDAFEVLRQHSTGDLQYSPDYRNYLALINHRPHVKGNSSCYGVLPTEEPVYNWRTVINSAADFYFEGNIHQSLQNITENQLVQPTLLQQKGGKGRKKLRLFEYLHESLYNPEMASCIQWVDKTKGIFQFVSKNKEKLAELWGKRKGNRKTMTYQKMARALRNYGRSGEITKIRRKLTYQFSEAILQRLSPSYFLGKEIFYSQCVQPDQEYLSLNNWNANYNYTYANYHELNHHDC
In short: as §1

ELF4 = ELF4 (Homo sapiens, UniProt Q99607 1-663); details: protein: recombinant; tags: N-terminal GST; dsDNA, one strand shown
Chain of ELF4 (Q99607 whole entry): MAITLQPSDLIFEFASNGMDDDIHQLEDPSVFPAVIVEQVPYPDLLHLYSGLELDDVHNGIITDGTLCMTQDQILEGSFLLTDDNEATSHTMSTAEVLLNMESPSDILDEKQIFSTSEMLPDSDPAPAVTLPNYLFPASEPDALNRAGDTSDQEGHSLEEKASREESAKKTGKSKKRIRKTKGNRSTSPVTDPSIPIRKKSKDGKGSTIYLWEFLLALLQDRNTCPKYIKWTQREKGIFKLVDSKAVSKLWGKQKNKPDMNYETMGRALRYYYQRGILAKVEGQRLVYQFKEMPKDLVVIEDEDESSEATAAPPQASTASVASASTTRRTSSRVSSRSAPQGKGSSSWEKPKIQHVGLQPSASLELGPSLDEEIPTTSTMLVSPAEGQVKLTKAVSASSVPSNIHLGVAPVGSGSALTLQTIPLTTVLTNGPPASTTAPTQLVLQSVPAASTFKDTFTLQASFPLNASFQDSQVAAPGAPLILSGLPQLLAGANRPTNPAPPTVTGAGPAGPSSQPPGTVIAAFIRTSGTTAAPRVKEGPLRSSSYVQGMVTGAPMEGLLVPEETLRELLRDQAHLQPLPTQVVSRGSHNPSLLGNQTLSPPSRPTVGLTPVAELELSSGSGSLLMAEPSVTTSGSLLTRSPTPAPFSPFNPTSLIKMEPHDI
In short: as §1

ELK4 = molecular target: T3, ELK4 (Homo sapiens, UniProt P28324-2 1-405); details: protein: recombinant; tags: N-terminal GST; dsDNA, one strand shown
T3 sequence: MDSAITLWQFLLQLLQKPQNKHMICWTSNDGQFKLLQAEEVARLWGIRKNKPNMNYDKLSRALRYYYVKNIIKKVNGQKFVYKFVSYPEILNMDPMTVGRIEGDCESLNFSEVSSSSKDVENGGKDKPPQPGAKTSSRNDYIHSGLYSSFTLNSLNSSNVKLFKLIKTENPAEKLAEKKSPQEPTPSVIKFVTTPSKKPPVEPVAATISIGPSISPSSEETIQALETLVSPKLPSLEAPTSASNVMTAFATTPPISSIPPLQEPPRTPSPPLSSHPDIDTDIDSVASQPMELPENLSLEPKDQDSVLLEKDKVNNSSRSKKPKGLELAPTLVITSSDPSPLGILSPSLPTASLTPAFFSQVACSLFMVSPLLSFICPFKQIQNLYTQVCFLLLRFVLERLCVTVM
In short: as §1

ETV2 = molecular target: T4, ETV2 (Homo sapiens, UniProt O00321 1-342); details: protein: recombinant; tags: N-terminal GST; dsDNA, one strand shown
T4 sequence: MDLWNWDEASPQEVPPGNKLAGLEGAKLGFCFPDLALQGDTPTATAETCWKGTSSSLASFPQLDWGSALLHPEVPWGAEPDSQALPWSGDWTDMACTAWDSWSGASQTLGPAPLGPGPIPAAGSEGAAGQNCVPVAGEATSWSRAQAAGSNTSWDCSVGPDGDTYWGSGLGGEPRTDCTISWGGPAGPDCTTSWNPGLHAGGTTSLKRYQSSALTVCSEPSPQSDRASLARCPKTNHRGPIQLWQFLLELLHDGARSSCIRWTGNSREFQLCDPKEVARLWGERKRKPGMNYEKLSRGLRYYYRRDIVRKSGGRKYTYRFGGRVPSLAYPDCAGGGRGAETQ
In short: as §1

ELF3 = molecular target: T5, ELF3 (Homo sapiens, UniProt P78545 1-371); details: protein: recombinant; tags: N-terminal GST; dsDNA, one strand shown
T5 sequence: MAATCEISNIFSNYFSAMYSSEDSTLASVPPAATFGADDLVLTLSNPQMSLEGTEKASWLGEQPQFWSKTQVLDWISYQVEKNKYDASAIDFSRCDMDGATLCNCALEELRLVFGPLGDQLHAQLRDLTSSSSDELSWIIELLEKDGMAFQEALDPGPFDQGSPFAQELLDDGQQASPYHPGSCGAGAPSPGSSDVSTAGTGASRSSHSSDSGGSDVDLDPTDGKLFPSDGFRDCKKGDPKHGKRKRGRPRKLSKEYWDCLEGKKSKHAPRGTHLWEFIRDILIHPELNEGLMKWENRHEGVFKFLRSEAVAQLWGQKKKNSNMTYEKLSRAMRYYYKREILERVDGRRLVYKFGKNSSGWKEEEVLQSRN
In short: as §1

ETV1 = ETV1 (Homo sapiens, UniProt P50549 1-477); details: protein: recombinant; tags: N-terminal GST; dsDNA, one strand shown
Chain of ETV1 (P50549 whole entry): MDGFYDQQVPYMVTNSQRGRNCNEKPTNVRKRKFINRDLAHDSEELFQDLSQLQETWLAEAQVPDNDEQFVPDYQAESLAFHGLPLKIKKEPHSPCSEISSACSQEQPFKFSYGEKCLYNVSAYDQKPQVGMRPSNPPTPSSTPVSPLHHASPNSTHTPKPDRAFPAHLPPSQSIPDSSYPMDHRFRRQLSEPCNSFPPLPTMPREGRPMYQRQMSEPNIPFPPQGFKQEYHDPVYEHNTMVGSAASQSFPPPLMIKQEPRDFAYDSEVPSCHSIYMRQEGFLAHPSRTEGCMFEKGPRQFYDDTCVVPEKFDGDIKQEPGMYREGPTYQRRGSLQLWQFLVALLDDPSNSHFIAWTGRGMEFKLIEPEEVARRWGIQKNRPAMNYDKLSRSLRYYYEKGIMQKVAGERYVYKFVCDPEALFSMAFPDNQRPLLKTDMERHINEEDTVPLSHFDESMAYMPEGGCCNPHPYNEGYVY
In short: as §1

ERF = molecular target: T6, ERF (Homo sapiens, UniProt P50548 1-548); details: protein: recombinant; tags: N-terminal GST; dsDNA, one strand shown
T6 sequence: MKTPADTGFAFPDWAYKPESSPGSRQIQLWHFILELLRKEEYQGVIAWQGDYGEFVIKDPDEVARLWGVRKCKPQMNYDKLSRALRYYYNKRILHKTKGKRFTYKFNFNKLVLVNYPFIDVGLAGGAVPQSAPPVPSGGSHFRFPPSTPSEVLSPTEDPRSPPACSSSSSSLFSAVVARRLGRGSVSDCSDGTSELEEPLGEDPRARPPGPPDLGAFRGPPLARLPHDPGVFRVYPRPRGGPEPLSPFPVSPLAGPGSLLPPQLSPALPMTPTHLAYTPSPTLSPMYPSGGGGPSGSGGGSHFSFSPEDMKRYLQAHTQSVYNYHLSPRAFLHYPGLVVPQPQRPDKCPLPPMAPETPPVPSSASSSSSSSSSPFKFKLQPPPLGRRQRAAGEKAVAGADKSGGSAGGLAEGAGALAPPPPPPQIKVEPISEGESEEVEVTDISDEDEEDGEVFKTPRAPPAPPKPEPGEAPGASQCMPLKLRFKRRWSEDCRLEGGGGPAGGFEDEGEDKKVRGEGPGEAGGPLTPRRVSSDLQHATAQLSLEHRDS
In short: as §1

ETV3L = molecular target: T7, ETV3L (Homo sapiens, UniProt Q6ZN32 1-361); details: protein: recombinant; tags: N-terminal GST; dsDNA, one strand shown
T7 sequence: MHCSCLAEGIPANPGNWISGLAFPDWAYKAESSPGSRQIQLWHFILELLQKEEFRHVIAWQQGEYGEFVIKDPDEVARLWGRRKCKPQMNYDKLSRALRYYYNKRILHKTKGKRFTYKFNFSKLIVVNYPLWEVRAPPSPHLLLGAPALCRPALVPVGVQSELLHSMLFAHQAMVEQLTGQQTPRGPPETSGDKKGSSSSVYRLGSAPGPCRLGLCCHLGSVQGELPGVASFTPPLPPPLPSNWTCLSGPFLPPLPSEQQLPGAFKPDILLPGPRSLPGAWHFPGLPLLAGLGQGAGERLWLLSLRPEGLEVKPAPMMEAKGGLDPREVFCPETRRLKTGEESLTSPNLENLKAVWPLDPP
In short: as §1

ETS2 = molecular target: T8, ETS2 (Homo sapiens, UniProt P15036 1-469); details: protein: recombinant; tags: N-terminal GST; dsDNA, one strand shown
T8 sequence: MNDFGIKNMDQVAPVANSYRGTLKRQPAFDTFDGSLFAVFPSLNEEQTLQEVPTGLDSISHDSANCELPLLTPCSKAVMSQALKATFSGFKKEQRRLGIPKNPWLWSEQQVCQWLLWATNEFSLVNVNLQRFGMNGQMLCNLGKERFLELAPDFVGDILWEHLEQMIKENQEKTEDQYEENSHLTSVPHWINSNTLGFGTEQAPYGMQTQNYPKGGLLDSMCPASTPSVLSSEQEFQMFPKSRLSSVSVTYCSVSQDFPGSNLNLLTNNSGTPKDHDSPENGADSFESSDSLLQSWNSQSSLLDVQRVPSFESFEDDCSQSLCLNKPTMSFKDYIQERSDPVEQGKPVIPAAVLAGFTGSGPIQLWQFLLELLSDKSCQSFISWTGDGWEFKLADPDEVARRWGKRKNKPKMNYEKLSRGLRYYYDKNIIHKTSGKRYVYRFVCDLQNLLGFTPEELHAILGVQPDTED
In short: as §1

SPDEF = molecular target: T9, SPDEF (Homo sapiens, UniProt O95238 1-335); details: protein: recombinant; tags: N-terminal GST; dsDNA, one strand shown
T9 sequence: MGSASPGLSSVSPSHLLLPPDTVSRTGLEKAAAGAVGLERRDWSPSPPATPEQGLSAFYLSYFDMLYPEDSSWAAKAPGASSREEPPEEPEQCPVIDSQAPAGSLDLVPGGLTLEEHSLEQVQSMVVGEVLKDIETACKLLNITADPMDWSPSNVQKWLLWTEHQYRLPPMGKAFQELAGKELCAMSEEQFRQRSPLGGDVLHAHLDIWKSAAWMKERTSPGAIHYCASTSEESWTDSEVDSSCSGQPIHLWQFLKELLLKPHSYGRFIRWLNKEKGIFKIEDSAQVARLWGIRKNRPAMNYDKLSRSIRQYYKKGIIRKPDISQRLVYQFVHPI
In short: as §1

ETV7 = molecular target: T10, ETV7 (Homo sapiens, UniProt Q9Y603 1-341); details: protein: recombinant; tags: N-terminal GST; dsDNA, one strand shown
T10 sequence: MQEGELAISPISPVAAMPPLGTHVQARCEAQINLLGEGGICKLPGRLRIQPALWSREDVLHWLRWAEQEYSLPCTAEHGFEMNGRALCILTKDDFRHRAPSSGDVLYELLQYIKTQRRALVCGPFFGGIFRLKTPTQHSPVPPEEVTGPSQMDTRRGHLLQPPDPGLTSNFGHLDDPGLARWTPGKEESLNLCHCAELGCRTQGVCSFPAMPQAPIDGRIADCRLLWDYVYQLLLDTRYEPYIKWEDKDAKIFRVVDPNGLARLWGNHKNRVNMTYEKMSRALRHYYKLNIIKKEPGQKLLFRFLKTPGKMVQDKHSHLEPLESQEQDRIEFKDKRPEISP
In short: as §1

ELF5 = molecular target: T11, ELF5 (Homo sapiens, UniProt Q9UKW6-2 1-255); details: protein: recombinant; tags: N-terminal GST; dsDNA, one strand shown
T11 sequence: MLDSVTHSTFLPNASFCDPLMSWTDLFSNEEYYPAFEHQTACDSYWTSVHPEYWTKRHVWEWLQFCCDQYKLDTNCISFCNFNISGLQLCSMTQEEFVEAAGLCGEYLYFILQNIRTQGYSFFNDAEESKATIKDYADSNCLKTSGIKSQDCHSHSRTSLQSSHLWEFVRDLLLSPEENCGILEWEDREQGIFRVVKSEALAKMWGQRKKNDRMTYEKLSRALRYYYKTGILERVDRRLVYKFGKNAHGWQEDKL
In short: as §1

ETV3 = molecular target: T12, ETV3 (Homo sapiens, UniProt P41162-2 1-143); details: protein: recombinant; tags: N-terminal GST; dsDNA, one strand shown
T12 sequence: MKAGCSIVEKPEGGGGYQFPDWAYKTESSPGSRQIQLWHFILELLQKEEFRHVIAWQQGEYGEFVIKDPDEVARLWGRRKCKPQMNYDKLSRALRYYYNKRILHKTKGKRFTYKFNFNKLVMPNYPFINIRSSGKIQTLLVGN
In short: as §1

ETV6 = ETV6 (Homo sapiens, UniProt P41212 1-452); details: protein: recombinant; tags: N-terminal GST; dsDNA, one strand shown
Chain of ETV6 (P41212 whole entry): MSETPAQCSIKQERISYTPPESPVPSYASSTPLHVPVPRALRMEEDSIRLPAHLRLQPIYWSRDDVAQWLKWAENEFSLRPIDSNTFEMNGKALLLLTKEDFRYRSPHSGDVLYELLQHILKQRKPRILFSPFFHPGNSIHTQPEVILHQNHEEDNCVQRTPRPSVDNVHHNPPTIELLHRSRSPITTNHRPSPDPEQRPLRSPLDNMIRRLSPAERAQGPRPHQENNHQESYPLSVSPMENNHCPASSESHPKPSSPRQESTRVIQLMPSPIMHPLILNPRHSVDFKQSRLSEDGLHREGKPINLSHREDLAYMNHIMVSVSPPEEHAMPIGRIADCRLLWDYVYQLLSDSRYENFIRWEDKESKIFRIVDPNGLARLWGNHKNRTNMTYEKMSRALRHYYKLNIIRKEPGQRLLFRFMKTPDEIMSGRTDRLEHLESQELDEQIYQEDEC
In short: as §1

Which results are given for AACAAG?
binding signal (FEV): 1.03 fold enrichment (6-mer frequency, TF over GST control); binding signal (ETV5): 1.14 fold enrichment (6-mer frequency, TF over GST control); binding signal (HSF1): 1.03 fold enrichment (6-mer frequency, TF over GST control); binding signal (SPIC): 1.15 fold enrichment (6-mer frequency, TF over GST control); binding signal (ELF4): 1.17 fold enrichment (6-mer frequency, TF over GST control); binding signal (ELK4): 1.01 fold enrichment (6-mer frequency, TF over GST control); binding signal (ETV2): 1 fold enrichment (6-mer frequency, TF over GST control); binding signal (ELF3): 1.26 fold enrichment (6-mer frequency, TF over GST control); binding signal (ETV1): 1.13 fold enrichment (6-mer frequency, TF over GST control); binding signal (ERF): 1.19 fold enrichment (6-mer frequency, TF over GST control); binding signal (ETV3L): 1.18 fold enrichment (6-mer frequency, TF over GST control); binding signal (ETS2): 1.06 fold enrichment (6-mer frequency, TF over GST control); binding signal (SPDEF): 1.05 fold enrichment (6-mer frequency, TF over GST control); binding signal (ETV7): 1.14 fold enrichment (6-mer frequency, TF over GST control); binding signal (ELF5): 1.22 fold enrichment (6-mer frequency, TF over GST control); binding signal (ETV3): 1.11 fold enrichment (6-mer frequency, TF over GST control); binding signal (ETV6): 1.12 fold enrichment (6-mer frequency, TF over GST control)
